About 14,000 (4.5%) of roughly 310,000 compounds showed an effect of 50% or more. Effects have a minus sign here. Many of the other results were omitted from the sample, so strong results are more common in it than they were.
Biological target: human ether-à-go-go-related gene (hERG) potassium channel (human, UniProt Q12809)
Assay: primary screen, population patch clamp on CHO cells stably expressing hERG; higher = less effect of the substance
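Note: peak tail current of the secondary pulse compared with the same well before compound.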

Sequence of human ether-à-go-go-related gene (hERG) potassium channel (Q12809 whole entry, looked up): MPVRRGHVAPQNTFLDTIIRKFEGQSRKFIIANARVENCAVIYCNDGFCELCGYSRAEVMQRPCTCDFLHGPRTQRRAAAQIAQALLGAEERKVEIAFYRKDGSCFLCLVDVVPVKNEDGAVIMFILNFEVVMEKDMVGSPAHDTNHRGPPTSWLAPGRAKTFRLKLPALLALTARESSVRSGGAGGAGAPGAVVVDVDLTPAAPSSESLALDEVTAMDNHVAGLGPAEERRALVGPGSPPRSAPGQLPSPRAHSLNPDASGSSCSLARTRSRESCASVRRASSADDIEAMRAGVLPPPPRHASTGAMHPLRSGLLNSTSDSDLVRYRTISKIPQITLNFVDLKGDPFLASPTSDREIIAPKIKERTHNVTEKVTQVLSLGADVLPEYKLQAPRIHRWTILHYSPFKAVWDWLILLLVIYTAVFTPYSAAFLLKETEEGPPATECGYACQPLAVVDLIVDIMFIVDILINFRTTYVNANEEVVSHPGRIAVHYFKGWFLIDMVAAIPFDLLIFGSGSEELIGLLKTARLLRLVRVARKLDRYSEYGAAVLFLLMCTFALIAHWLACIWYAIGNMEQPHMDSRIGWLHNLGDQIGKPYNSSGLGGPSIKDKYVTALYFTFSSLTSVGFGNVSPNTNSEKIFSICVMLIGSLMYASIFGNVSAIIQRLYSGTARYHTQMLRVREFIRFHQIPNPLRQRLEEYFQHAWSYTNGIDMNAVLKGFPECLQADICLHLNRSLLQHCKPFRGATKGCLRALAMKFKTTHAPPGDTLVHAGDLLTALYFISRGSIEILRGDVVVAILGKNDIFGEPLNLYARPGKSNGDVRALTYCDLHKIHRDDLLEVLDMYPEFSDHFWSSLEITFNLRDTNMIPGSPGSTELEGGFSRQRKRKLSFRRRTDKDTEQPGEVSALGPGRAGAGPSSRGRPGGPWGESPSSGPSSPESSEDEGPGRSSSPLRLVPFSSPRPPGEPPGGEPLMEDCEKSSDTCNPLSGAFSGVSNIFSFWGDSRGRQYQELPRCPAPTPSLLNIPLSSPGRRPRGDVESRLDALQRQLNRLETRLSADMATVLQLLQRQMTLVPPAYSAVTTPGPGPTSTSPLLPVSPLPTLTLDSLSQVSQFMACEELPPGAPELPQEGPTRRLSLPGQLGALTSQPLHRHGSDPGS

SMILES	hERG current change (%, negative = inhibition) at 10uM [%]
CN1CCN(c2nc3c(c(=O)[nH]c(=O)n3C)n2Cc2ccc([N+](=O)[O-])cc2)CC1	-59
Cc1nn(-c2ccccc2)c(N)c1-c1ccccc1	5.13
Cc1ccc(N2C(=O)SC(Cc3ccccc3)C2=O)cc1 (centres unmarked)	13.7
COc1ccc(N2CCN(c3cc(C)c4ccccc4n3)CC2)cc1	3.95
CCOCCCN1C(=O)C(=O)N(CC(=O)N2c3ccccc3NC(=O)CC2C)C1=O (centres unmarked)	17.2
C=CCn1c(SCc2ccc(C#N)cc2)nnc1-c1cccc(OC)c1	-67.4
CCn1c(COc2ccc(C(C)C)cc2)nnc1SCC(=O)Nc1nccs1	-7.75
CCN1CCN(c2nc(Nc3cccc(C)c3)nc(N)c2[N+](=O)[O-])CC1	-70.2
COc1ccc(-n2nc(C(=O)NCC(=O)N3CCN(c4ccccc4OC)CC3)c3ccccc3c2=O)cc1OC	-34.5
O=C(c1ccco1)N1CCN(Cc2ccc(Cl)cc2)CC1	-14
COC(=O)C1=C(C)N(c2cccc(C(C)=O)c2)C(=O)C1	7.45
O=C(CNc1cccc(S(=O)(=O)N2CCCC2)c1)Nc1ccc(C(F)(F)F)cc1	15.1
COc1ccc(C(=O)Nc2ccc(Cl)cc2F)cc1S(=O)(=O)N1CCCC1	-48.1
COc1ccc(OCC(=O)NCCCN2CCOCC2)cc1	10.7
Cc1ccc(C(=O)NC(=S)Nc2ccc(-c3cc4ccccc4oc3=O)cc2)c(C)c1	27.1
CCN(CC)CCn1c(NCc2cccc(OC)c2)nc2ccccc21.Cl	-57.8
O=C(O)CCN=C1CCCc2ccccc2N1	7.26
Cc1cc(N2CCN(c3ccc(C(F)(F)F)cc3[N+](=O)[O-])CC2)c2ccccc2n1	-88.9
CC(=O)Nc1ccc(NC(=O)CN2CCCC(C)C2)c(Cl)c1 (centres unmarked)	-5.17
COCCCNC(=S)N1CCC(NC(=O)c2ccco2)CC1	-4.82
O=C(/C=C/c1cccc(F)c1)N1CCN(c2ccccn2)CC1	-118
Cn1ncc(Cl)c1C(=O)NCC1CCCO1 (centres unmarked)	9.21
O=C(NCc1nnc2c3ccccc3c(-c3ccccc3)nn12)c1ccccc1Cl	-78.9
COc1ccc(CN(Cc2cc3cc(OC)c(OC)cc3[nH]c2=O)C(=O)NC2CCCCC2)cc1	7.13
O=C(CN1CCCC1)Nc1ccc(Cl)cc1C(F)(F)F	0.32
CC(=O)O[C@H]1CC[C@H]2[C@@H]3CCc4cc(O)ccc4[C@H]3CC[C@]12C	-5.79
O=C(CCC(=O)c1ccc(F)cc1)OCc1nnc(-c2ccc([N+](=O)[O-])cc2)o1	-47

SMILES	hERG current change (%, negative = inhibition) at 10uM [%]
CCCCCc1ccc(-c2ccc(OC)cc2)nc1	19.7
Cc1cccn2c(CN(C)C3CCOC3)c(C(=O)N3CCCCC3)nc12 (centres unmarked)	32.3
Cc1c(C(=O)NC(C)c2ccncc2)oc2ccccc12 (centres unmarked)	-29.7
COc1cccc(-n2ccnc2SCC(=O)N2CCCc3ccccc32)c1	-10
CN(C)C=O.O=C(Nc1cccc(S(=O)(=O)NC2=NCCCCC2)c1)c1cc(-c2ccco2)nc2ccccc12	19.7
Cc1ccccc1-c1nc(CN2CCC(C(=O)NCCCN3CCOCC3)CC2)c(C)o1	-10.8
C=C(C)CSc1nnc(-c2ccccc2)n1N	-1.72
COc1cc(C2NC(=S)NC(c3ccccc3)=C2C(C)=O)ccc1O (centres unmarked)	15.4
COCCN(CCOC)S(=O)(=O)c1ccc(C(=O)Nc2ccncc2)cc1	-11.6
CCCc1cc(=O)oc2cc(C)cc(OCC(=O)NC3CCN(Cc4ccccc4)CC3)c12	-10.3
Cc1ccc(S(=O)(=O)/C(C#N)=C/c2c(N3CCN(C)CC3)nc3c(C)cccn3c2=O)cc1	-67.5
COc1cc(OC)cc(C(=O)NC(C(=O)Nc2ccc3c(c2)CCC3)C(C)C)c1 (centres unmarked)	-1.96
Cc1ccc(NC(=O)C2CCCN(C3=NS(=O)(=O)c4ccccc43)C2)c(O)c1 (centres unmarked)	-33.6
COCCCn1c(SCC(=O)NC2CCCCC2)nnc1-c1ccncc1	19.8
O=C(c1cc([N+](=O)[O-])cc([N+](=O)[O-])c1)N1CCCc2ccccc21	-16.3
CC(C)C(=O)NS(=O)(=O)c1ccc(N)cc1	8.54
O=C1CSC(c2cccnc2)N1c1cccc(Cl)c1 (centres unmarked)	-1.13
C=CCOc1ccccc1CN1CCC(Cc2ccccc2)CC1	-70.3
O=C(CSc1ccsc1[N+](=O)[O-])NCCc1ccccc1	2.6
O=C(Cn1cc(C(=O)C2CCCCC2)c2ccccc21)NCC1CCCO1 (centres unmarked)	-14.8
CCN(CC(=O)Nc1cc(Cl)ccc1C)C(=O)CCc1nc2ccccc2c(=O)[nH]1	-67.3
O=C(CCNC(=O)c1ccc(Cl)cc1)NCC(c1ccco1)N1CCCCC1 (centres unmarked)	-31
O=C(O)COc1nsnc1N1CCOCC1	10.4
CCOC(=O)N1CCN(Cc2nc3cc(NC(=O)c4ccco4)ccc3n2C)CC1	-26.5
O=C(c1ccccc1)N(Cc1ccc(F)cc1)Cc1nc2ccccc2c(=O)[nH]1	-35
Cc1ccccc1CN1CCN(CC2CC2)CC1CCO (centres unmarked)	-4.79

From PMC4336329 (PLoS ONE, 2015)
